# The supplement of paper PMC6555819
# Key:
# Test in all cases: PBM binding z-score (relative to random genomic background probes); higher = stronger binding; sequences stand for … in GC…GCGATTGACAGCGTAGAATGAAGG
# [1] = test system: FXR:RXRa (NR concentration 270 nM, RXRa partner concentration 90 nM)
# In short: (§1)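 Ligand-free nuclear receptor dimers were applied to custom Agilent 4×180K protein-binding microarrays whose double-stranded probes carried direct-repeat seeds, single-nucleotide variants, half-site ablations and random human genomic background sequences in 34-nt variable regions. Incubation lasted 1 h. Binding z-scores were computed against the random background probes from regression-normalized fluorescence.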
# [2] = test system: LXRa homodimer (NR concentration 270 nM)
# In short: as §1
# [3] = test system: LXRb homodimer (NR concentration 270 nM)
# In short: as §1
# [4] = test system: PPARa:RXRa (NR concentration 270 nM, RXRa partner concentration 90 nM)
# In short: as §1
# [5] = test system: PPARg:RXRa (NR concentration 180 nM, RXRa partner concentration 90 nM)
# In short: as §1
# [6] = test system: PPARg:RXRa 270nM:90nM, anti-RXR (NR concentration 270 nM, RXRa partner concentration 90 nM)
# In short: as §1
# [7] = test system: PPARg:RXRa 30nM:10nM, anti-RXR (NR concentration 30 nM, RXRa partner concentration 10 nM)
# In short: as §1
# [8] = test system: PPARg:RXRa 90nM:30nM, anti-RXR (NR concentration 90 nM, RXRa partner concentration 30 nM)
# In short: as §1
# [9] = test system: PPARg:RXRa DBDmut IVT, anti-RXR (DBD mutation: RXRa K156A/R161A, NR concentration 270 nM, RXRa partner concentration 90 nM)
# In short: as §1
# [10] = test system: LXRa:RXRa (NR concentration 270 nM, RXRa partner concentration 90 nM)
# In short: as §1
Sequence,PBM binding z-score [1],PBM binding z-score [2],PBM binding z-score [3],PBM binding z-score [4],PBM binding z-score [5],PBM binding z-score [6],PBM binding z-score [7],PBM binding z-score [8],PBM binding z-score [9],PBM binding z-score [10]
GCTGCTAGGTCAACTGATGGTCATCTAAAGCTCG,4.19,0.86,0.134,3.75,2.92,3.32,0.892,2.34,5.18,–
CGTCCAAAGTCAAAGGTCAGTGAAGAGATGACGG,3.96,1.31,0.637,5.06,5.73,5.88,3.89,5.37,0.242,–
ATATGTAGGTTAGGGGTCATTCAGGTTGGTTCGC,6.13,4.58,3.55,6.51,11.4,9.8,10.2,11,7.09,5.98
ATATGTAGGTCAAGGGTCATTCAGGTTGGTTCGC,7.27,5.58,2.07,–,–,10.5,11.7,11.7,8.58,6.25
CCGAGTTGGTCAAGGTCACACACGCTATAGGTAC,4.37,1.98,0.352,4.35,3.12,3.37,0.931,2.65,1.59,–
AGAATGGGGTTACCAAAGATCAGGGAAACGCTTG,3.7,-0.351,0.166,5.05,4.62,4.32,1.72,3.47,4.37,–
CCTAGTTGGTCAAGGTCACATACGCTATAGGTAC,3.98,1.97,1.23,4,3.3,3.43,1.17,2.91,2.23,–
ATATGTAGGTTATCGGGTCATACAGTTTGCGCAT,3.18,1.45,1.35,5.09,7.64,6.2,4.38,5.61,7.63,–
ATATGTAGGTTATCTGGGGTCATTCAGACTAGGC,6.16,8.86,2.41,5.4,6.31,5.84,3.28,5.32,7.21,–
CAAACTAGGTCACAGTGGTCAAAGTCCGTGCGTA,4.01,0.593,-0.0137,5,8.83,6.97,5.52,7.04,8.5,–
CTATGTGGGTTAAGGGGGTCATTCAGTTTGAAAG,5.61,3.82,–,6.22,8.76,7.71,5.51,7.71,7.57,5.47
CCTACTGGGTCACGAAAGGTCATTGATTCAGTGA,6.45,6.45,0.81,6.44,9.12,7.71,5.23,6.95,7.12,–
GGAACGAGGGCAAAGTTCATAGCATCTGTCGACG,4.26,3.9,-0.156,6.24,–,9.67,9.74,10.7,4.19,4.95
CCTAGCAGGCCAATCTAGGTCACTCAAGGCTTGA,1.46,0.192,-0.859,3.15,2.1,2.47,0.115,1.49,5.08,–
TCGTGTAGGTTACGGGGGCATTCAGGGATGAAGA,3.84,1.21,–,4.58,6.02,6.17,4.82,5.8,5.22,3.76
CGTCCAAGGTCTAGGTCAGTGAAAGAGACTCGAA,0.449,-0.0366,-0.741,1.06,-0.0446,0.357,-0.506,-0.014,0.895,0.249
CGAACTAGGTCATCCAGGTCAGTGAATACATTGA,5.02,1.02,-0.0563,5.17,7.77,6.49,4.46,6.24,8.34,–
ATCAAAAGGTCGAGGTGAGTATAGAGAAAGGGAA,4.62,0.533,1.32,4.75,3.37,3.94,1.51,2.81,0.945,4.01
TCTAGTTGGTCAAAGGTCACGCACTCGAAATGCG,6.9,4.78,1.9,–,12,10.2,12.6,12.2,3.84,6.16
CCGAATAGGTTACGAGGGGGCATTCAGTGCGAAT,3.52,2.43,–,–,2.08,3.71,2,2.62,2.73,7.98
CCTACTGGGCCATTCAGAGGGCATTGATCATATG,-0.338,0.468,-0.759,0.726,0.602,0.565,-0.432,-0.127,4.54,–
CGTCCAAGGTCATATGAGGTCAGTGAAGACAGAT,7.7,6.17,2.22,5.65,4.87,5.72,2.34,4.36,3.46,–
ACTTACGGGTCAACGAGGTCATAGCACGCGTATA,7.21,3.72,1.13,6.12,6.76,6.81,3.78,5.73,4.12,6.34
CGTCCAAGGTCAAAGGTCAATGAAGAGATGACGG,8.53,4.31,2.18,–,10.8,9.12,8.3,9.78,3.66,7.3
CCTGCTAGGTCAAAGGTCAGCTAAAGCAGCTCGC,7.56,2.52,1.05,–,–,10.2,11.3,12.6,5.89,6.38
CCGACGGGGGCAAAGGTTACCATACTCAGTACGA,5.52,0.667,5.6,–,10,9.24,8.76,10.4,2.71,5.02

Sequence,PBM binding z-score [1],PBM binding z-score [2],PBM binding z-score [3],PBM binding z-score [4],PBM binding z-score [5],PBM binding z-score [6],PBM binding z-score [7],PBM binding z-score [8],PBM binding z-score [9],PBM binding z-score [10]
TCTTGTAGATCAACAGGAGGTTAATAAAGATCGA,0.0439,-0.0218,-0.135,1.23,0.6,1.68,2.71,2.08,1.38,–
CCTTACGGGTCACGTGGTTATAGCACGACGAGCG,6.41,-0.108,-0.474,5.88,6.07,5.77,2.2,4.59,3.06,–
TCGAGTAGGTCACGGGGGCATTCAGGGATGAAGA,6.7,1.07,–,6.09,9.41,7.99,5.9,7.7,6.73,5.3
CGTCCAAGGTCATAGGAGGTCAATGAAGACAGAT,7.84,6.78,1.44,–,5.9,6.13,2.88,5.04,3,7.73
ATATGTAGGTTGGGGTCATTCAGAAAGTAGGGAA,5.99,2.32,4.74,–,7.05,6.09,3.16,5.4,3.81,5.41
CTATGTAGGTCAAGGGGGTCATTCAGTTTGAAAG,7.19,4.49,–,–,–,9.27,8.54,10.3,8.6,5.9
AGAATGAGGTTACTAAAGATCAGGGAAACGCTTG,1.18,0.111,0.0247,2.5,1.81,1.58,0.706,1.07,3.7,–
CTATGTAGGTTACGGGGGTCATTCAGTTTGAAAG,5.4,2.93,–,6.13,9.31,7.81,5.47,7.92,7.41,5.54
ATCGAAAGGTCGTGAGGTAAGTATACAGAAAGGC,5.54,0.488,0.774,5.23,4.03,4.37,1.57,3.06,0.266,–
ATATGTAGGTTAAAGGTCATTCAGGTTGGTTCGC,7.3,6.86,2.72,–,–,11,13.3,13.6,8.31,6.58
CTATGTAGGTTAGGGGGGTCATTCAGTTTGAAAG,5.78,3.89,–,–,9.03,7,5.35,7.07,6.54,5.66
CCTACTGGACCAAGGTCATTGATCAGTCAAAGCA,3.24,1.96,0.618,3.97,2.11,2.77,0.593,1.95,2.03,–
AATACAGGGTCATCGTAGGTCAGAGTACGCACAG,7.7,5.76,1.95,6.23,7.46,6.38,3.55,5.23,3.26,–
TAGCCTAGGTCATTCAGGGGCCACTATAGAAAGC,4.76,1.27,1.1,3.95,2.63,2.83,0.439,2.09,2.08,–
ATATGTAGGTTAGCTGGGGTCCTTCAGACTAGGC,0.425,-0.109,0.384,2.78,2.96,2.75,0.715,1.78,6.27,–
CAAACTAGGTCACTAAAGGTCAAAGTCGAATGAC,7.13,10.4,4.07,6.51,10.1,8.33,6.31,8.16,8.1,–
TCTTGTAGGTCAATAGAGGTTAAGAAAGTGCGCT,4.77,3.93,1.17,5.13,6.67,5.94,4.32,5.5,7.07,–
CCTACTGGGCCACGAAAGGCCATTGATTCAGTGA,-0.0775,-0.396,-0.835,0.948,1.34,1.21,-0.199,0.589,5.23,–
CCTCGGAGGACAACAGGAGGTCATAGCTGCCAGA,2.31,4.2,-0.0136,3.13,0.961,1.16,0.00805,0.459,0.281,–
CCTTACGGGTCACGAGGTTGTAGCACGACGAGCG,6.87,0.0323,-0.413,5.73,6.48,6.12,3.32,5.08,4,–
CCTTACGGGTCACTCCAGGTTATATCATCGGAGT,4.99,2.49,0.56,4.5,3.65,3.72,0.84,2.78,2.96,–
ATCTCTAGGTTAAGATAGTTCAGTGAATGCAAAT,0.821,2.52,0.754,1.77,1.39,1.66,0.609,1.15,3.33,–
TATCAAAGTTCAAAGGTAACGTAAGTATCCACAC,6.87,6.56,3.08,5.56,6.12,6.03,3.65,5.24,0.181,–
TAGCCTAGGTCATGGGCCAGTGTACCACGCGAAC,4.82,0.0441,-0.0634,4.38,4.13,3.87,1.39,2.66,1.74,–
TAGCCTAGGTCATTCAGGGGCAAGTATAGAAAGC,5.65,2.15,1.41,3.84,2.47,2.67,0.449,1.87,1.93,–
TCTTGTAGATCAATAGAAGTTAAGAAAGTGCGCT,0.718,-0.154,0.0744,0.693,-5.78e-05,1.83,3.04,2.6,1.85,–
